According to PubChem BioAssay (NCI):
Values joined by “and” are separate entries in the source; they are usually repeats but may differ in a detail not shown here. Equal entries are not always repeated. The panel holds about 83,000 compounds, 20% with a hit somewhere; the sample as a whole holds those more often.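 Single-dose data. Exposure time 48 hours. Values below 10 considered active.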 Active and inactive are the calls of the source.

Tests used:
Test in all cases: NCI-60 one-dose screen, 48 h (100 = growth as untreated, 0 = no growth, -100 = all killed)
Conditions in all cases: 10 µM unless noted
T-47D breast = system: T-47D breast
BT-549 breast = system: BT-549 breast
MDA-MB-435 melanoma = system: MDA-MB-435 melanoma
SW-620 colon = system: SW-620 colon
MCF7 breast = system: MCF7 breast
HCT-116 colon = system: HCT-116 colon
HCC-2998 colon = system: HCC-2998 colon
KM12 colon = system: KM12 colon

`COC(=O)[C@H]1CCCN1C(=O)C1CCCN1C(=O)[C@@H](Cc1ccccc1)NC(=S)Nc1cc(C(F)(F)F)cc(C(F)(F)F)c1` (stereo partly specified) was tested, and the growth (T-47D breast) was 105% (inactive) and 69.1% (inactive), the growth (BT-549 breast) was 112% (inactive) and 96.8% (inactive) and the growth (MDA-MB-435 melanoma) was 100% (inactive) and 89.7% (inactive). The growth (SW-620 colon) was 104% (inactive) and 89% (inactive), the growth (MCF7 breast) was 99.2% (inactive) and 86.3% (inactive) and the growth (HCT-116 colon) was 112% (inactive) and 65.5% (inactive). For the same molecule, the growth (HCC-2998 colon) was 108% (inactive) and 112% (inactive) and the growth (KM12 colon) was 111% (inactive) and 96.5% (inactive).
For `CC(/C=N/N1C(=O)c2ccccc2C1=O)c1ccccc1` (stereo unspecified), the growth (T-47D breast) was 98.7% (inactive), the growth (BT-549 breast) was 113% (inactive) and the growth (MDA-MB-435 melanoma) was 91.6% (inactive). For the same molecule, the growth (SW-620 colon) was 106% (inactive), the growth (MCF7 breast) was 97.5% (inactive) and the growth (HCT-116 colon) was 108% (inactive). The growth (HCC-2998 colon) was 106% (inactive) and the growth (KM12 colon) was 113% (inactive).
`O=C(/C=C/c1ccccn1)c1ccccc1O` was tested, and the growth (T-47D breast) was 68.7% (inactive) and 66% (inactive), the growth (BT-549 breast) was 112% (inactive) and the growth (MDA-MB-435 melanoma) was 58.2% (inactive) and 75.2% (inactive). For the same molecule, the growth (SW-620 colon) was 46.1% (inactive) and 73.8% (inactive), the growth (MCF7 breast) was 37.9% (inactive) and 37.4% (inactive) and the growth (HCT-116 colon) was 44.6% (inactive). For the same molecule, the growth (HCC-2998 colon) was 9.46% (active) and 97.3% (inactive) and the growth (KM12 colon) was 40.4% (inactive) and 48.2% (inactive).
`Nc1nc2ncc(CNc3ccc(C(=O)N[C@@H](CCc4nn[nH]n4)C(=O)O)cc3)nc2c(=O)[nH]1` was tested, and the growth (T-47D breast) was 103% (inactive) and 95.9% (inactive), the growth (BT-549 breast) was 88.7% (inactive) and 107% (inactive) and the growth (MDA-MB-435 melanoma) was 101% (inactive) and 110% (inactive). The growth (SW-620 colon) was 98.5% (inactive) and 104% (inactive), the growth (MCF7 breast) was 94.2% (inactive) and 93.7% (inactive) and the growth (HCT-116 colon) was 94.1% (inactive) and 98.9% (inactive). For the same molecule, the growth (HCC-2998 colon) was 99.2% (inactive) and 104% (inactive) and the growth (KM12 colon) was 94.5% (inactive) and 103% (inactive).
In the case of `Nc1cc(-c2cccc(OC(F)(F)F)c2)nc2ccc(N3CCCC3)cc12`, the growth (T-47D breast) is reported as 99.2% (inactive) and 100% (inactive) and 87.9% (inactive), the growth (BT-549 breast) is reported as 16.2% (inactive) and 26.9% (inactive) and 3.22% (active) and the growth (MDA-MB-435 melanoma) is reported as -9.34% (active) and -21.4% (active) and -35.8% (active). The growth (SW-620 colon) was 26.8% (inactive) and 32% (inactive) and 21.7% (inactive), the growth (MCF7 breast) was 15.4% (inactive) and 14.9% (inactive) and 15.8% (inactive) and the growth (HCT-116 colon) was 2.86% (active) and 5.92% (active) and 2.47% (active). The growth (HCC-2998 colon) was -31.7% (active) and 2.5% (active) and -33.8% (active) and the growth (KM12 colon) was 10.1% (inactive) and 14.3% (inactive) and 3.24% (active).
In the case of `CC1(C)[C@@H](OC(=O)CCC(=O)O)CC[C@]2(C)[C@H]3C(=O)C=C4[C@@H]5C[C@@](C)(C(=O)O)CC[C@]5(C)CC[C@@]4(C)[C@]3(C)CC[C@@H]12`, the growth (T-47D breast) is reported as 90.6% (inactive) and 2.63% (active), the growth (BT-549 breast) is reported as 99.7% (inactive) and -32.4% (active) and the growth (MDA-MB-435 melanoma) is reported as 98.8% (inactive) and -47.7% (active). The growth (SW-620 colon) was 109% (inactive) and -37.2% (active), the growth (MCF7 breast) was 91.2% (inactive) and 6.18% (active) and the growth (HCT-116 colon) was 95.4% (inactive) and -58.8% (active). The growth (HCC-2998 colon) was 103% (inactive) and -71.7% (active) and the growth (KM12 colon) was 97% (inactive) and -73.1% (active).
With `NC(=O)NO` the growth (T-47D breast) was 107% (inactive) and 46.6% (inactive), the growth (BT-549 breast) was 110% (inactive) and 41.5% (inactive) and the growth (MDA-MB-435 melanoma) was 98.5% (inactive) and 74.4% (inactive). The growth (SW-620 colon) was 105% (inactive) and 78.4% (inactive), the growth (MCF7 breast) was 96.9% (inactive) and 65.2% (inactive) and the growth (HCT-116 colon) was 109% (inactive) and 67.6% (inactive). For the same molecule, the growth (HCC-2998 colon) was 111% (inactive) and 73.1% (inactive) and the growth (KM12 colon) was 100% (inactive) and 67.8% (inactive).
`CCOC(=O)c1sc(N)nc1-c1ccccc1` was tested, and the growth (T-47D breast) was 94.4% (inactive), the growth (BT-549 breast) was 99.9% (inactive) and the growth (MDA-MB-435 melanoma) was 103% (inactive). For the same molecule, the growth (SW-620 colon) was 109% (inactive), the growth (MCF7 breast) was 100% (inactive) and the growth (HCT-116 colon) was 96.7% (inactive). For the same molecule, the growth (HCC-2998 colon) was 102% (inactive) and the growth (KM12 colon) was 106% (inactive).
In the case of `O=[N+]([O-])c1ccc(Oc2ccccc2)cc1`, the growth (T-47D breast) is reported as 116% (inactive) and 100% (inactive), the growth (BT-549 breast) is reported as 83.9% (inactive) and 106% (inactive) and the growth (MDA-MB-435 melanoma) is reported as 101% (inactive) and 131% (inactive). For the same molecule, the growth (SW-620 colon) was 95.7% (inactive) and 94.1% (inactive), the growth (MCF7 breast) was 105% (inactive) and 95.2% (inactive) and the growth (HCT-116 colon) was 98.2% (inactive) and 106% (inactive). The growth (HCC-2998 colon) was 102% (inactive) and 105% (inactive) and the growth (KM12 colon) was 101% (inactive) and 105% (inactive).
`CN(C)CCCN1c2ccccc2Sc2ccc(Cl)cc21` was tested, and the growth (T-47D breast) was 77% (inactive) and 105% (inactive) and 87.2% (inactive), the growth (BT-549 breast) was 84.6% (inactive) and 114% (inactive) and 96.2% (inactive) and the growth (MDA-MB-435 melanoma) was 21.3% (inactive) and 129% (inactive) and 55.5% (inactive). The growth (SW-620 colon) was 86.3% (inactive) and 102% (inactive) and 83.8% (inactive), the growth (MCF7 breast) was 37.8% (inactive) and 101% (inactive) and 66.6% (inactive) and the growth (HCT-116 colon) was 28.1% (inactive) and 110% (inactive) and 59.2% (inactive). The growth (HCC-2998 colon) was 58.9% (inactive) and 107% (inactive) and 91.1% (inactive) and the growth (KM12 colon) was 87.7% (inactive) and 114% (inactive) and 100% (inactive).
With `Cc1cc(O)c2c(c1)C(=O)c1cc(O)cc(O)c1C2=O` the growth (T-47D breast) was 65% (inactive) and 73.4% (inactive), the growth (BT-549 breast) was 84.5% (inactive) and 88.1% (inactive) and the growth (MDA-MB-435 melanoma) was 76.8% (inactive) and 83.6% (inactive). The growth (SW-620 colon) was 100% (inactive) and 97.3% (inactive), the growth (MCF7 breast) was 98.4% (inactive) and 95.1% (inactive) and the growth (HCT-116 colon) was 92.9% (inactive) and 97.5% (inactive). For the same molecule, the growth (HCC-2998 colon) was 95% (inactive) and 108% (inactive) and the growth (KM12 colon) was 98.1% (inactive) and 91.9% (inactive).
With `c1ccc2cc(C[n+]3ccn(Cc4ccc5ccccc5n4)c3)ccc2c1` the growth (T-47D breast) was -5.71% (active) and 13.1% (inactive), the growth (BT-549 breast) was -15.9% (active) and 12.2% (inactive) and the growth (MDA-MB-435 melanoma) was 4.58% (active) and 19.6% (inactive). For the same molecule, the growth (SW-620 colon) was 18.9% (inactive) and 56.4% (inactive), the growth (MCF7 breast) was 9.04% (active) and the growth (HCT-116 colon) was 2.66% (active). The growth (HCC-2998 colon) was 11.1% (inactive) and 30.9% (inactive) and the growth (KM12 colon) was -7.63% (active) and 12.6% (inactive).
In the case of `O=C(Nc1ccc(Br)cc1)c1cc(Br)ccc1O`, the growth (T-47D breast) is reported as 14.7% (inactive) and -7.33% (active), the growth (BT-549 breast) is reported as -16.1% (active) and -40.7% (active) and the growth (MDA-MB-435 melanoma) is reported as -1.59% (active) and -13.4% (active). The growth (SW-620 colon) was 12.4% (inactive) and 4.33% (active), the growth (MCF7 breast) was 5.04% (active) and 4.44% (active) and the growth (HCT-116 colon) was 0.123% (active) and 0.553% (active). The growth (HCC-2998 colon) was 24.4% (inactive) and -42.1% (active) and the growth (KM12 colon) was 4.3% (active) and -15.4% (active).
In the case of `Cn1c(=O)c2[nH]c(CCCCCCCCc3nc4ccccc4[nH]3)nc2n(C)c1=O`, the growth (T-47D breast) is reported as 46.6% (inactive) and 44% (inactive), the growth (BT-549 breast) is reported as 46.1% (inactive) and 54.1% (inactive) and the growth (MDA-MB-435 melanoma) is reported as 37% (inactive) and 52.2% (inactive). The growth (SW-620 colon) was 91.7% (inactive) and 91.2% (inactive), the growth (MCF7 breast) was 45.2% (inactive) and 50.7% (inactive) and the growth (HCT-116 colon) was 40.9% (inactive) and 56% (inactive). For the same molecule, the growth (HCC-2998 colon) was 59.2% (inactive) and 86.5% (inactive) and the growth (KM12 colon) was 83.6% (inactive) and 91.1% (inactive).
In the case of `Cc1ccc(-c2noc(C)n2)cc1`, the growth (T-47D breast) is reported as 104% (inactive), the growth (BT-549 breast) is reported as 98.6% (inactive) and the growth (MDA-MB-435 melanoma) is reported as 99% (inactive). The growth (SW-620 colon) was 108% (inactive), the growth (MCF7 breast) was 95.6% (inactive) and the growth (HCT-116 colon) was 101% (inactive). The growth (HCC-2998 colon) was 103% (inactive) and the growth (KM12 colon) was 116% (inactive).
For `O=C1OC2(c3ccccc31)c1ccc(O)c(O)c1Oc1c2ccc(O)c1O`, the growth (T-47D breast) was 106% (inactive) and 99.5% (inactive), the growth (BT-549 breast) was 118% (inactive) and the growth (MDA-MB-435 melanoma) was 112% (inactive) and 130% (inactive). The growth (SW-620 colon) was 105% (inactive) and 113% (inactive), the growth (MCF7 breast) was 109% (inactive) and 105% (inactive) and the growth (HCT-116 colon) was 110% (inactive) and 102% (inactive). For the same molecule, the growth (HCC-2998 colon) was 104% (inactive) and 109% (inactive) and the growth (KM12 colon) was 104% (inactive) and 113% (inactive).
For `CC(=O)Nc1ccc2cc3ccc(NC(C)=O)cc3nc2c1`, the growth (T-47D breast) was 81.6% (inactive) and 69.9% (inactive), the growth (BT-549 breast) was 106% (inactive) and 92.9% (inactive) and the growth (MDA-MB-435 melanoma) was 83.6% (inactive) and 92.6% (inactive). The growth (SW-620 colon) was 90% (inactive) and 91.3% (inactive), the growth (MCF7 breast) was 68.3% (inactive) and 85.1% (inactive) and the growth (HCT-116 colon) was 92.3% (inactive) and 81.3% (inactive). The growth (HCC-2998 colon) was 77.1% (inactive) and the growth (KM12 colon) was 79.6% (inactive) and 89.5% (inactive).
